miR-122 sensor = miR-122 Renilla sensor signal increase in Huh7, primary screen, miR-122 inhibitor project, cell-based, single point, plate reader | activation (reporter increase), % at 12.5 µM | AID 602342, 2012 | Huh7 miR-122 Renilla luciferase sensor, 48 h; neutral wells = 0, positive control = 100 | 340,000 compounds, 0.3% hits;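 active = mean replicate activation score at least 90 and every replicate individually at or above 90; inconclusive = only one of the two criteria met; inactive = neither criterion met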;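 also: higher luciferase means less miR-122 activity so hits act as miR-122 inhibitors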
PGC1a acetyl inh = inhibitors of PGC1a acetylation signal, primary screen, cell-based, U2OS, AlphaScreen, inhibitor mode; AlphaScreen anti-acetyl-lysine; with virally co-expressed GCN5 acetyltransferase; inhibition, % at 15.6 µM; 350,000 compounds, 0.17% hits; AID 651687, 2012;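 active = every replicate shows inhibition of at least 40%; inconclusive = mean inhibition at least 40% but some replicate below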
PvdQ acylase = P. aeruginosa PvdQ acylase inhibitors, primary screen, biochemical, fluorescence, plate reader and imaging, single point. purified PvdQ acylase. inhibition, % at 10 µM. 340,000 compounds, 0.063% hits. AID 488965, 2010. PvdQ acylase [Pseudomonas aeruginosa LESB58]; in the data active = inhibition above about 30%, passing the limit was not always enough; inconclusive = no clear call, values can overlap the other calls
DENV2 CPE rescue = inhibitors of DENV2 cytopathic effect, primary screen, cell-based, plate reader, single concentration; DENV2-infected cells, cytopathic effect rescue; CPE inhibition, % at 9.99 µM; 350,000 compounds, 1.7% hits; AID 651640, 2012; in the data active = CPE inhibition above about 20%, passing the limit was not always enough; inconclusive = no clear call, values can overlap the other calls; tested in BHK-21 cells
Statin myotox sup = suppressors of statin myotoxicity in C2C12 myotubes, primary screen, cell-based, single point, plate reader; C2C12 myotubes + simvastatin, ATP luminescence, 48 h; scaled: DMSO 0, geranylgeraniol control 100; 330,000 compounds, 0.78% hits; rescue of ATP level, % at 7.49 µM;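 active = mean ATP rescue above about 67%, or every replicate alone reaching that limit, limit read from the data, passing the limit was not always enough; inconclusive = no clear call, values can overlap the other calls; inactive = mean under the limit and some replicate under it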;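 also: myotubes were challenged with 10 µM simvastatin during compound exposure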
A number is an active result; 0 = inactive; ? = inconclusive; - = not tested or not shown; ! = repeats disagree; [ ] = remark or other dose. Most compounds without a hit are left out; they make up all but 2.2% or so of the library.

SMILES | miR-122 sensor | PGC1a acetyl inh | PvdQ acylase | DENV2 CPE rescue | Statin myotox sup
COc1ccc(C(CC(=O)Nc2ccccn2)N2Cc3ccccc3C2=O)cc1 (stereo not given) | - | 76 | 0 | 0 | 0
Cc1ccc(S(=O)(=O)Nc2cccc3c2O[C@H](CN(C)S(=O)(=O)c2ccc(Cl)cc2)[C@H](C)CN([C@H](C)CO)C3=O)cc1 | - | 0 | - | 0 | -
O=C(CSc1nc(-c2ccccc2)c(-c2ccccc2)o1)Nc1nnc(-c2ccccc2)s1 | 0 | - | 0 | - | 0
CN(C)Cc1csc(NC(=O)Nc2ccccc2Oc2ccccc2)n1 | 0 | 0 | - | 0 | 72.8
O=C(N[C@@H]1C=C[C@H](CC(=O)N2CCc3ccccc3C2)O[C@@H]1CO)C1CCC1 | - | 0 | - | 98.1 | -
CC(C)C#Cc1cnc2c(c1)C(=O)N([C@@H](C)CO)C[C@@H](C)[C@H](CN(C)C(=O)Cc1ccccn1)O2 | 0 | 0 | - | 0 | 0
Cc1noc(C)c1NC(=O)Nc1ccc2c(c1)CC(=O)N([C@@H](C)CO)C[C@H](C)[C@@H](CN(C)Cc1ccc(Cl)c(Cl)c1)O2 | 109[16.7 µM] | 0 | - | 0 | 0
CCSc1nnc(CSc2ncccn2)n1C | - | - | 0 | 0 | -
CN1CCN(C(=O)C[C@H]2CC[C@@H]3[C@H](COC[C@H](O)CN3S(=O)(=O)c3cccc(Cl)c3)O2)CC1 | 0 | 0 | - | 0 | 0
CCN1[C@H](C(=O)NCCc2ccccc2)[C@@H](CO)[C@@H]2Cn3c(ccc(C4=CCCC4)c3=O)[C@@H]21 | 0 | 0 | - | 0 | 0
CC(C)OC(=O)c1c(F)c(F)c(N2CCOCC2)c(F)c1F | - | 57 | 0 | - | 0
COc1ccc(NC(=O)Nc2ccc3c(c2)C(=O)N([C@H](C)CO)C[C@@H](C)[C@H](CN(C)S(=O)(=O)c2ccccc2)OCCCC[C@H](C)O3)cc1 | 0 | 0 | - | 30 | -
C=C(C)CN(CC)C(=O)COc1ccc(S(=O)(=O)Nc2ccc(OC)cc2)cc1 | 186 | 0 | 0 | - | 0
COc1ccc(CN(C(=O)c2ccc(C)cc2)c2cccc(N)c2)cc1 | 0 | 0 | 0 | 37.9 | 0
COc1cccc(S(=O)(=O)N2C[C@H](O)COC[C@@H]3O[C@H](CC(=O)NCCCN4CCOCC4)CC[C@H]32)c1 | 0 | 0 | - | 0 | 0
c1cc(-c2noc(CC3CCCCC3)n2)ccn1 | 0 | 0 | 0 | - | 147
C[C@@H]1CN([C@H](C)CO)C(=O)c2cc(C#Cc3cccnc3)cnc2O[C@@H]1CN(C)C(=O)CN(C)C | 0 | 0 | - | 35.1 | 0
CC(C)NC(=O)Nc1ccc2c(c1)CC(=O)N([C@@H](C)CO)C[C@@H](C)[C@@H](CN(C)Cc1ccc(C(=O)Nc3ccccc3N)cc1)O2 | - | 0 | - | 0 | -
CCc1ccccc1NC(=O)CCN1C(=O)c2ccccc2C1=O | 0 | 0 | 0 | - | 133
Cn1nnc(NC(=O)CSc2ccc(Cl)cc2)n1 | 0 | 0 | 0 | - | 98.2
C#CC(=O)N(c1cccc(OC)c1)C(C(=O)NC1CCCC1)c1cccs1 (stereo not given) | 0 | 93 | 0 | 0 | 0
COCC#Cc1ccc([C@H]2[C@@H](CO)N3C(=O)CN(C(=O)Nc4ccccc4F)C[C@H]23)cc1 | - | 0 | - | 0 | -
O=C(CCCOc1ccc(Cl)cc1Cl)NCCc1nnc2ccccn12 | - | - | 0 | 0 | -
COc1cc(/C=C(/C#N)C(=O)NCc2ccccc2)cc(OC)c1OC | 0 | 0 | 0 | 67 | 0
CSc1cc(-c2ccc(Cl)cc2)c(C(=O)NC(C)C)s1 | 0 | 0 | 0 | - | 130
SMILES | miR-122 sensor | PGC1a acetyl inh | PvdQ acylase | DENV2 CPE rescue | Statin myotox sup
COCCCn1c(=O)/c(=C\c2ccccc2OC(F)F)s/c1=C(/C#N)C(N)=O | 167 | 0 | 0 | 0 | 0
CCOC(=O)C1=C(C(C)=O)C(c2cccnc2)C(C#N)=C(N)O1 (stereo not given) | 0 | 0 | 0 | - | 118.3
COc1cccc(C(=O)Nc2cc([N+](=O)[O-])ccc2N2CCN(C)CC2)c1 | 292 | 0 | 0 | 0 | 0
COc1ccccc1NC(=O)c1ccc(S(=O)(=O)NCc2ccco2)cc1 | 0 | - | 0 | 0 | 0
COc1ccc(NC(=O)Nc2ccc3c(c2)C(=O)N([C@H](C)CO)C[C@H](C)[C@H](CN(C)C(=O)Nc2c(C)noc2C)OCCCC[C@H](C)O3)cc1 | 0 | 0 | - | 0 | -
COc1ccc(-c2ccc3n(c2=O)C[C@H]2[C@H](CO)[C@@H](C(=O)N(C)C)[C@@H]3N2C(=O)c2cnccn2)cc1 | - | - | - | - | 0
CSc1cccc(N2CC(C(=O)NCCN3C(=O)S/C(=C\c4cccnc4)C3=O)CC2=O)c1 (stereo not given) | 0 | 75 | 0 | 0 | 0
O=C(O)CC(NC(=O)C12CC3CC(CC(C3)C1)C2)c1ccc(OC2CCCC2)cc1 (stereo not given) | 0 | 0 | 0 | 22 | 0
CSCCC(NC(N)=O)C(=O)NCC1CCCCC1 (stereo not given) | 0 | 0 | 0 | - | 127
O=C(NCc1ccccc1)Oc1cccc(Cl)c1 | 0 | 0 | 0 | - | 105.9
O=C(NCc1cc(F)cc(F)c1)[C@@H]1[C@@H](CO)[C@@H]2Cn3c(cccc3=O)[C@H]1N2C(=O)c1cnccn1 | - | - | - | 0 | 0
COC(=O)c1c(-c2ccc(SC)cc2)sc2ccc(OC)cc12 | - | - | 0 | 0 | 0
O=C(c1cnccn1)N1CC(=O)N2[C@H](C1)[C@@H](c1ccc(/C=C/c3ccccc3)cc1)[C@@H]2CO | - | 0 | - | 0 | -
Cc1ccccc1OC1C(=O)N(Cc2ccc3c(c2)OCO3)C1c1sccc1C (stereo not given) | 158 | 0 | 0 | - | 0
CN(c1ccc(O)cc1)c1nc(-c2cccs2)cs1 | - | 0 | 0 | 0 | -
COc1ccc(NC(=O)Nc2ccc3c(c2)C(=O)N([C@H](C)CO)C[C@H](C)[C@@H](CN(C)C(=O)NC(C)C)OCCCC[C@@H](C)O3)cc1 | 0 | 0 | - | 0 | -
O=C(Nc1ccc2c(c1)OCO2)N[C@@H]1CC[C@@H](CCNC(=O)C2CCOCC2)O[C@@H]1CO | - | 0 | - | 0 | 0
COc1cc(C2NC(=O)NC(C)=C2C(=O)Nc2cccc(C)c2C)cc(OC)c1OC (stereo not given) | 0 | 0 | 0 | - | 0
CCN1C[C@@H]2[C@@H]3C(=O)N(Cc4ccccc4)C(=O)[C@@H]3[C@](CC)(C1=O)N2C(=O)c1ccc(Br)cc1 | 0 | 0 | 0 | 0 | 0
O=C(C[C@@H]1C[C@H]2c3cc(NC(=O)c4ccc5c(c4)OCO5)ccc3O[C@H]2[C@@H](CO)O1)NCC1CC1 | 0 | 0 | - | 27 | 0
CCCNC(=O)N1[C@H](CO)[C@@H](c2ccc(-c3cccc(OC)c3)cc2)[C@@H]1C#N | - | 0 | - | - | 0
Cc1cc(C(=O)Nc2cccc3c2O[C@@H](CN(C)S(=O)(=O)c2ccccc2)[C@@H](C)CN([C@@H](C)CO)C3=O)n(C)n1 | 0 | 0 | - | 0 | 0

Bioassay records as filed in PubChem BioAssay.
